Columns and labels:
Assay in all cases: DAPPL (digital affinity profiling via proximity ligation, sequencing); 10 mM Tris-HCl pH 7.5, 50 mM NaCl, 1 mM DTT, 4% glycerol, room temperature, 30 min; GST-TFs on glutathione beads, 16-mer random dsDNA library, 0.1% formaldehyde crosslink after washing; high values mean tight binding
Conditions in all cases: protein: recombinant; tags: N-terminal GST; dsDNA, one strand shown
ELK1 = molecular target: T1, ELK1 (Homo sapiens, UniProt P19419 1-428)
T1 sequence: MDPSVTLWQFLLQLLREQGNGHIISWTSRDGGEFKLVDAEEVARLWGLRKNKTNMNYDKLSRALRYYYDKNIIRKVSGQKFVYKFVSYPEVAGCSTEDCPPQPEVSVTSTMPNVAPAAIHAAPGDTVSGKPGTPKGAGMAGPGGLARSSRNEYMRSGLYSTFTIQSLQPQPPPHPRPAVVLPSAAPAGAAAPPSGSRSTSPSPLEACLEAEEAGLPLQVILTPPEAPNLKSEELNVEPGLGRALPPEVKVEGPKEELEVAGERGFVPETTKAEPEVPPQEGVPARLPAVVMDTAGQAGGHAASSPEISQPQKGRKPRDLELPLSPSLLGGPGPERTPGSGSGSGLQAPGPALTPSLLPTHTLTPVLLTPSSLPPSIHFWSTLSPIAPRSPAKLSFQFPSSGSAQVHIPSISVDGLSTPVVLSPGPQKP
Summary of the method: (§1)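 Sequencing on an Illumina NextSeq500 followed washing, crosslinking with 0.1% formaldehyde, proximity ligation (BsaI/T4 ligase, 1 h, 37 °C) and PCR amplification of pools that had been incubated for 30 min at room temperature with 200 nmole of a random double-stranded 16-mer DNA library in Tris/NaCl/DTT/glycerol buffer. Each pool held DNA-barcoded human transcription factors, expressed in yeast as GST fusions and captured on glutathione beads, plus a tag-only sample. Binding signal is a hexamer's read frequency for a factor divided by its frequency in the tag-only sample.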

ERG = molecular target: T2, ERG (Homo sapiens, UniProt P11308 1-479)
T2 sequence: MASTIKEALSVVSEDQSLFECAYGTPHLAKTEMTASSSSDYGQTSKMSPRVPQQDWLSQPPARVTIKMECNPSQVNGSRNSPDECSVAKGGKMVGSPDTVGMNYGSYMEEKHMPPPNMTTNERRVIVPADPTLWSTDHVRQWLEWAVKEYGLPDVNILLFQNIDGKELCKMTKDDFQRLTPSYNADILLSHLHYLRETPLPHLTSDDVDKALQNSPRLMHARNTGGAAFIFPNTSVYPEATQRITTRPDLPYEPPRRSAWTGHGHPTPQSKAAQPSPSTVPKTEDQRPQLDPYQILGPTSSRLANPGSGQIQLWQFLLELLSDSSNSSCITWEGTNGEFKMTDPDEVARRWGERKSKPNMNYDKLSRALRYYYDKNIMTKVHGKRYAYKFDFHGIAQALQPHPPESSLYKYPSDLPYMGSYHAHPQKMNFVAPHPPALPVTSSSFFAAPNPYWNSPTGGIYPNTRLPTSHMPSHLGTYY
Summary of the method: as §1

ELF1 = ELF1 (Homo sapiens, UniProt P32519 1-619)
Summary of the method: as §1

EHF = molecular target: T3, EHF (Homo sapiens, UniProt Q9NZC4 1-300)
T3 sequence: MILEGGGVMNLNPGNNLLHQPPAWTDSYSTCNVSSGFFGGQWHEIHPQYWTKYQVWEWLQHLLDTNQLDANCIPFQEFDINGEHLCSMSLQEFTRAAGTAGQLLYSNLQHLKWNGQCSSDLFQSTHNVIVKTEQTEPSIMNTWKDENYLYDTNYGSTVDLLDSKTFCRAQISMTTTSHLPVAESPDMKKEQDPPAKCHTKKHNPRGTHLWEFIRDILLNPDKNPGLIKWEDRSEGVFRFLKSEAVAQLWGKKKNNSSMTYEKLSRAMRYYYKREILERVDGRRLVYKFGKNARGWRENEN
Summary of the method: as §1

SPIB = SPIB (Homo sapiens, UniProt Q01892 1-262)
Summary of the method: as §1

FEV = molecular target: T4, FEV (Homo sapiens, UniProt Q99581 1-238)
T4 sequence: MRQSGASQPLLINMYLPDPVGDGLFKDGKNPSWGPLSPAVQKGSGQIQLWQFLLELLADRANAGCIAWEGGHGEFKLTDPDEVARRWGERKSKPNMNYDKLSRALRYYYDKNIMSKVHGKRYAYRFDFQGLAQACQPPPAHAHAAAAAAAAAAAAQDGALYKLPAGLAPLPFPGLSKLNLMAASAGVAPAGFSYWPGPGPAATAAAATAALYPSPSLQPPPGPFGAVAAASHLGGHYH
Summary of the method: as §1

ETV5 = ETV5 (Homo sapiens, UniProt P41161 1-510)
Summary of the method: as §1

ELF4 = ELF4 (Homo sapiens, UniProt Q99607 1-663)
Summary of the method: as §1

ELK4 = molecular target: T5, ELK4 (Homo sapiens, UniProt P28324-2 1-405)
T5 sequence: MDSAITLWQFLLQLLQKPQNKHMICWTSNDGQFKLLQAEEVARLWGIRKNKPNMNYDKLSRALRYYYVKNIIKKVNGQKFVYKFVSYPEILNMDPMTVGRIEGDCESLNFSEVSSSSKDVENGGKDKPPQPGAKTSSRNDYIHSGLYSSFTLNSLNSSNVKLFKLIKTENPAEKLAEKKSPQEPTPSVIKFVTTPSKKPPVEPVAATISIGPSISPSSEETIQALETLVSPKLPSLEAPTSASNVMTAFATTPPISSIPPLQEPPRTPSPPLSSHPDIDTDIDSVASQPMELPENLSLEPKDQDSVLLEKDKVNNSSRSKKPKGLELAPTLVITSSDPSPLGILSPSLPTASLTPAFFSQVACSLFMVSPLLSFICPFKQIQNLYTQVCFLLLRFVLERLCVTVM
Summary of the method: as §1

ETV2 = molecular target: T6, ETV2 (Homo sapiens, UniProt O00321 1-342)
T6 sequence: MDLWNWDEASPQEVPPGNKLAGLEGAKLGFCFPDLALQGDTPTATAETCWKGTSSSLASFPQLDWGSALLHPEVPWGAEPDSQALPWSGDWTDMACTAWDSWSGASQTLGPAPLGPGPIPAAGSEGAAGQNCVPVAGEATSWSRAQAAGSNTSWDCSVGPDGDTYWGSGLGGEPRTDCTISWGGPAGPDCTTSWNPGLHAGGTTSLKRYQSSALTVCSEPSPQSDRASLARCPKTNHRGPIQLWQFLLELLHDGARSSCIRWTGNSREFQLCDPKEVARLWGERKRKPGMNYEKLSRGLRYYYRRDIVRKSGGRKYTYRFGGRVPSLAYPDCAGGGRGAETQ
Summary of the method: as §1

ELF3 = molecular target: T7, ELF3 (Homo sapiens, UniProt P78545 1-371)
T7 sequence: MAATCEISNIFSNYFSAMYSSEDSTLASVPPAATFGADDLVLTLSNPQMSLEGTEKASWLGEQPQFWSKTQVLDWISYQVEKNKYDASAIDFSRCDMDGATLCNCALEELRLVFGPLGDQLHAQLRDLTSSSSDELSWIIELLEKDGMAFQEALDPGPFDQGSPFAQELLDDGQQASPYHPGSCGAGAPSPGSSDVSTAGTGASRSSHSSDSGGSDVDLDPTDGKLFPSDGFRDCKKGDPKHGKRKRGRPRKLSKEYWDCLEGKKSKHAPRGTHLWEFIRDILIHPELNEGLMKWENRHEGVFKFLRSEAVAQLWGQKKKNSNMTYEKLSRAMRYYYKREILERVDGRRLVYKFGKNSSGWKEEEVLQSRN
Summary of the method: as §1

ETV1 = ETV1 (Homo sapiens, UniProt P50549 1-477)
Summary of the method: as §1

ERF = molecular target: T8, ERF (Homo sapiens, UniProt P50548 1-548)
T8 sequence: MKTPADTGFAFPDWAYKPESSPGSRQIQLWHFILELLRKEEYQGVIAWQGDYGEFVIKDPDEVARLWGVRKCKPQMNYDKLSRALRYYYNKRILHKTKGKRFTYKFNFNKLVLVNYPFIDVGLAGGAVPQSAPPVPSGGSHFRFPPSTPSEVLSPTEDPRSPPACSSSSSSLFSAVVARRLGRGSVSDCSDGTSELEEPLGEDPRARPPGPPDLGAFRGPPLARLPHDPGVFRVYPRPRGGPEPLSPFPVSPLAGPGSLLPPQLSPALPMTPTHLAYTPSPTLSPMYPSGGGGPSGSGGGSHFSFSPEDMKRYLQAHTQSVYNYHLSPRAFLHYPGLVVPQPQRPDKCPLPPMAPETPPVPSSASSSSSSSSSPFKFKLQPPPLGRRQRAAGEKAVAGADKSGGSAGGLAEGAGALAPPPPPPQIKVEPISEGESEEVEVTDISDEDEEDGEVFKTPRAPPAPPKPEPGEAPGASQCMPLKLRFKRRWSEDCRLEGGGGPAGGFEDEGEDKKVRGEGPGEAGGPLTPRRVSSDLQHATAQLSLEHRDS
Summary of the method: as §1

ETV3L = molecular target: T9, ETV3L (Homo sapiens, UniProt Q6ZN32 1-361)
T9 sequence: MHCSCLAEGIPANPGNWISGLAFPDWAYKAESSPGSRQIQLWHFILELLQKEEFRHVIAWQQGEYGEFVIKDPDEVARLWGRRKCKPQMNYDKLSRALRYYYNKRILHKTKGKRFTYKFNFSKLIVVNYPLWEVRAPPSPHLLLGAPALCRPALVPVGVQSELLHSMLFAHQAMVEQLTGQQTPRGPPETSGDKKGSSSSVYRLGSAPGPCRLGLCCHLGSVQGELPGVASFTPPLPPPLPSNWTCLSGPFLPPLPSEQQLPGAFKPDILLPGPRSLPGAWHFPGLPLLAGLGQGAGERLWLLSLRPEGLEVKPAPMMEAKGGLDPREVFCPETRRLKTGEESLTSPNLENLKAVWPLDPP
Summary of the method: as §1

ETS2 = molecular target: T10, ETS2 (Homo sapiens, UniProt P15036 1-469)
T10 sequence: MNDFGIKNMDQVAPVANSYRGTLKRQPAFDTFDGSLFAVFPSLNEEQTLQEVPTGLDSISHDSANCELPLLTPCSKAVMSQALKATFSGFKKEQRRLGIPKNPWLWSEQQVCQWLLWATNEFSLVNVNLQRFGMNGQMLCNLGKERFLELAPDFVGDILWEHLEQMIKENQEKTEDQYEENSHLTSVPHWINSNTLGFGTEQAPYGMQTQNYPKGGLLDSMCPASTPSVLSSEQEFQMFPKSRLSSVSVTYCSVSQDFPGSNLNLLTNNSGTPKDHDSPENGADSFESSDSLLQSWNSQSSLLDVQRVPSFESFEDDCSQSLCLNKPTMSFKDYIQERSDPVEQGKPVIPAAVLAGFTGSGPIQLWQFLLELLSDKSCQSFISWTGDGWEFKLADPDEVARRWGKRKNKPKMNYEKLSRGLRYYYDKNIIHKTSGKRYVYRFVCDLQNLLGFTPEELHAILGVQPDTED
Summary of the method: as §1

SPDEF = molecular target: T11, SPDEF (Homo sapiens, UniProt O95238 1-335)
T11 sequence: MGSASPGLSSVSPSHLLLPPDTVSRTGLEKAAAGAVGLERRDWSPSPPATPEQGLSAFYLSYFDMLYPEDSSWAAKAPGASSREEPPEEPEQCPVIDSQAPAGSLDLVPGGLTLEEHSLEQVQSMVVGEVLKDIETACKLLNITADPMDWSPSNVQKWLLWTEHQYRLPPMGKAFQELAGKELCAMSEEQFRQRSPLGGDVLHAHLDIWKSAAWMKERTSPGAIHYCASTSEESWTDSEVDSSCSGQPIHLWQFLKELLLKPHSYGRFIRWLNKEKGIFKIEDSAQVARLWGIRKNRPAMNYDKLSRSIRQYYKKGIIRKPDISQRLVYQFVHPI
Summary of the method: as §1

ETV3 = molecular target: T12, ETV3 (Homo sapiens, UniProt P41162-2 1-143)
T12 sequence: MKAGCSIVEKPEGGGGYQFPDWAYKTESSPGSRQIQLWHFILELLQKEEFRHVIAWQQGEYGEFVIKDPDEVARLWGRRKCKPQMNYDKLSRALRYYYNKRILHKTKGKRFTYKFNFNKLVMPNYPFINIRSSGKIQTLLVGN
Summary of the method: as §1

ETV6 = ETV6 (Homo sapiens, UniProt P41212 1-452)
Summary of the method: as §1

Chain of ELF4 (Q99607 whole entry): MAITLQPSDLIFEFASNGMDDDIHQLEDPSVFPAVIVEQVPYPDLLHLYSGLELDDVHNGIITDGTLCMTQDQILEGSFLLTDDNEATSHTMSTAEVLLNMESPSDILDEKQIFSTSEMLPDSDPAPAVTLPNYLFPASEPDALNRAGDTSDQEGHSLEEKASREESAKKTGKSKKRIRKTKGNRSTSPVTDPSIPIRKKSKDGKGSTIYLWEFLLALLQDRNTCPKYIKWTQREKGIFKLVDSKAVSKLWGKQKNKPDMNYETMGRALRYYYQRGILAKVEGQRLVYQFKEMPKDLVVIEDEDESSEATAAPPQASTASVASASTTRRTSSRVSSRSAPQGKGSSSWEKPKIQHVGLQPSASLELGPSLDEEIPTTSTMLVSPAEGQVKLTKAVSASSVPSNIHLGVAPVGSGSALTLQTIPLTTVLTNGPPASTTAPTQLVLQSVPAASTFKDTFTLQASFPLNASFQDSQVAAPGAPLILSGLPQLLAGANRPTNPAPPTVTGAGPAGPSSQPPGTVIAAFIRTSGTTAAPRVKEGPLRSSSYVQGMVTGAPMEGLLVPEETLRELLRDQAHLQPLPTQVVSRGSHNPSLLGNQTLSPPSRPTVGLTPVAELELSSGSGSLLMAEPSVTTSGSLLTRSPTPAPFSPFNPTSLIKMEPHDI
Chain of SPIB (Q01892 whole entry): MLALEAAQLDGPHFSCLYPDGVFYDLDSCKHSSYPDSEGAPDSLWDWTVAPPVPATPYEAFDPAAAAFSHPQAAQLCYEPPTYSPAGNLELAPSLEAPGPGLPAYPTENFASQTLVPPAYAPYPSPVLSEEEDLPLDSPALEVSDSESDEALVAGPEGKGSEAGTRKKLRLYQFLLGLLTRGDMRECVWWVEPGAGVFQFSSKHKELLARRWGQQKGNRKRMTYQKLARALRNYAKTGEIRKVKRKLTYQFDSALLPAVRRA
Chain of ELF1 (P32519 whole entry): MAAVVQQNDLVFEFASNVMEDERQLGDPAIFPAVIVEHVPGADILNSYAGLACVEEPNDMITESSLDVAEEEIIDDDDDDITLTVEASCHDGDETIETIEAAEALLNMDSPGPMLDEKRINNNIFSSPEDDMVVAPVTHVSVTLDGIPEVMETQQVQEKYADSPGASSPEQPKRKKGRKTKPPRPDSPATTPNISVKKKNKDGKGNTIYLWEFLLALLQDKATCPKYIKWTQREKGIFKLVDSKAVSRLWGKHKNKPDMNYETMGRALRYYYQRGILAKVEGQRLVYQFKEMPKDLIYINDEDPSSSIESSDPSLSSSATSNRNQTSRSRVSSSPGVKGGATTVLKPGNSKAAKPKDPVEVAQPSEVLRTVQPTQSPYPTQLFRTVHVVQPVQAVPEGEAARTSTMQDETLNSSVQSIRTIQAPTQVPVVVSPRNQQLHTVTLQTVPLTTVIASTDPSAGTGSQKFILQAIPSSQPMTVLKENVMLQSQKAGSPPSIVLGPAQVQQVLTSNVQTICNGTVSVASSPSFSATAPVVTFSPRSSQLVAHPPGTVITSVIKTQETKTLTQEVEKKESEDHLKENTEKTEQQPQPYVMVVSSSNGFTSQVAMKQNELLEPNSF
Chain of ETV1 (P50549 whole entry): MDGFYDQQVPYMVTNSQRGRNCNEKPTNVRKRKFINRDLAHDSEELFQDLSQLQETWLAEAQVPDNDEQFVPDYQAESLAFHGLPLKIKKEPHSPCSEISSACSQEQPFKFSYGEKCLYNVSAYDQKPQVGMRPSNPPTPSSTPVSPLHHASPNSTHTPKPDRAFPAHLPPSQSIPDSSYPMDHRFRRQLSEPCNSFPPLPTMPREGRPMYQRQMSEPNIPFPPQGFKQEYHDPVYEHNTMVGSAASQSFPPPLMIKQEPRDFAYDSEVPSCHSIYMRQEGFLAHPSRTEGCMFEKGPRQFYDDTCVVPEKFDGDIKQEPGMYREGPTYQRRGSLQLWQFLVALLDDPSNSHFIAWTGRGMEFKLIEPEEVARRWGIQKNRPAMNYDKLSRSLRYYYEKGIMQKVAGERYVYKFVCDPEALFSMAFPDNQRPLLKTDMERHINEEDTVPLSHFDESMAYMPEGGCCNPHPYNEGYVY
Chain of ETV6 (P41212 whole entry): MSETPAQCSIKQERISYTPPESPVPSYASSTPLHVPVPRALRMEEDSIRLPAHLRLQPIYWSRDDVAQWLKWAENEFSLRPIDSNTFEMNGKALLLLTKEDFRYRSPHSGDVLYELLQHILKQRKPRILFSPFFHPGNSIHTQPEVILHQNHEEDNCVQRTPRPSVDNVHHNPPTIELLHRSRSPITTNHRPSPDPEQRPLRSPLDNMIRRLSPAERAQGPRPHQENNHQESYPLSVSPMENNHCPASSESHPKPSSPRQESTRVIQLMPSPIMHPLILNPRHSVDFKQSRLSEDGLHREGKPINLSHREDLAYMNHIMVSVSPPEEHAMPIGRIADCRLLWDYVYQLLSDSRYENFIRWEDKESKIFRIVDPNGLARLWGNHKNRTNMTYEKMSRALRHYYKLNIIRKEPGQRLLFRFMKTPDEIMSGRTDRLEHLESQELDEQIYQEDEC
Chain of ETV5 (P41161 whole entry): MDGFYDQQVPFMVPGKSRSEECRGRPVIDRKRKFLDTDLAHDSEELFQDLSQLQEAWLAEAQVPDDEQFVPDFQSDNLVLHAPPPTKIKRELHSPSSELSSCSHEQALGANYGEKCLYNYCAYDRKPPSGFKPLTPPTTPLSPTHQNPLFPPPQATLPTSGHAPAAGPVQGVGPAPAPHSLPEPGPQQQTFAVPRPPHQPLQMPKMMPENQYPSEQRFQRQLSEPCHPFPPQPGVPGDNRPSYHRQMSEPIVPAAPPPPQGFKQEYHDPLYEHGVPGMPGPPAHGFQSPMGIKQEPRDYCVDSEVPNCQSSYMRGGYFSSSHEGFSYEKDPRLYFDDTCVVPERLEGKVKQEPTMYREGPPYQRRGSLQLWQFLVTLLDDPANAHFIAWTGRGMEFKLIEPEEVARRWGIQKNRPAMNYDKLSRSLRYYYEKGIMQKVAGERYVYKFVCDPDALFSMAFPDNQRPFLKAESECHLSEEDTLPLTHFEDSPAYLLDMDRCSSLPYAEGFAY

For CAAGTT, the binding signal (ELK1) was 1.06 fold enrichment (6-mer frequency, TF over GST control), the binding signal (ERG) was 1.08 fold enrichment (6-mer frequency, TF over GST control) and the binding signal (ELF1) was 1.06 fold enrichment (6-mer frequency, TF over GST control). For the same sequence, the binding signal (EHF) was 1.02 fold enrichment (6-mer frequency, TF over GST control), the binding signal (SPIB) was 1.1 fold enrichment (6-mer frequency, TF over GST control) and the binding signal (FEV) was 1.02 fold enrichment (6-mer frequency, TF over GST control). The binding signal (ETV5) was 1.08 fold enrichment (6-mer frequency, TF over GST control), the binding signal (ELF4) was 1.09 fold enrichment (6-mer frequency, TF over GST control) and the binding signal (ELK4) was 1.08 fold enrichment (6-mer frequency, TF over GST control). The binding signal (ETV2) was 1.03 fold enrichment (6-mer frequency, TF over GST control), the binding signal (ELF3) was 1.06 fold enrichment (6-mer frequency, TF over GST control) and the binding signal (ETV1) was 1.05 fold enrichment (6-mer frequency, TF over GST control). For the same sequence, the binding signal (ERF) was 1.2 fold enrichment (6-mer frequency, TF over GST control), the binding signal (ETV3L) was 1.1 fold enrichment (6-mer frequency, TF over GST control) and the binding signal (ETS2) was 1.13 fold enrichment (6-mer frequency, TF over GST control). For the same sequence, the binding signal (SPDEF) was 1.02 fold enrichment (6-mer frequency, TF over GST control), the binding signal (ETV3) was 1.16 fold enrichment (6-mer frequency, TF over GST control) and the binding signal (ETV6) was 1.09 fold enrichment (6-mer frequency, TF over GST control).
